Bioassay records as filed in PubChem.
An excerpt weighted towards active compounds, which were near 4.1% of everything screened.
hcDAF12 agonist – H. contortus DAF-12 activation, primary screen | hit rate 1.4% among 370,000 | HEK293 hcDAF-12 lit1-tk-luc reporter, luminescence; 0% DMSO, 100% Δ7-dafachronic acid | AID 652067 | activation, % at 6.8 µM;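 active = activation above the mean of all tested compounds plus 3 SD, cut at about 5.5% in these data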
DAX1 inh-1 – inhibitors of human orphan nuclear receptor DAX1 (NR0B1) | inhibition, % at 6.75 µM | P51843 | HEK293 Gal4-DAX1 luciferase reporter, luminescence | hit rate 0.99% among 340,000;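 active = inhibition above the mean over all tested compounds plus 3 SD, cut at about 4.2% in these data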;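 note: inhibition shows as a rise in luminescence from relieved DAX1 repression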
Target sequence (P51843 207-470 limits assumed): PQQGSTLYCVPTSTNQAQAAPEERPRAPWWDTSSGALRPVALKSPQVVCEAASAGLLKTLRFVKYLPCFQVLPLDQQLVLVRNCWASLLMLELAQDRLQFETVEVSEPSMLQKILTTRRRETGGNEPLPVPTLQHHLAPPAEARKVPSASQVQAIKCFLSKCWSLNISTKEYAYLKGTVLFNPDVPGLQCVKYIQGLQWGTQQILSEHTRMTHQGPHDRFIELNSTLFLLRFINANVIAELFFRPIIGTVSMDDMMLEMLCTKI
hgDAF12 agonist – hgDAF-12 agonism, primary luciferase screen; AID 687014; hit rate 1.8% among 370,000; HEK293 GAL4-hgDAF12 UAS-luciferase reporter, agonist luminescence; normalized to butyrate control; activation, % at 6.8 µM;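 active = activation above a cutoff set at the mean of all screened compounds plus 3 SD, cut at about 10% in these data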
DAX1 inh-2 – inhibitors of DAX1 repression of SF-1 activated StAR promoter | HEK293T StAR-luciferase reporter, SF-1/DAX-1 repression relief | inhibition, % at 6.8 µM | hit rate 1.1% among 370,000;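 active = inhibition above the mean over all tested compounds plus 3 SD, cut at about 3.6% in these data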;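 note: higher inhibition means more luminescence from relief of DAX-1 repression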
ssDAF-12 act – activates DAF-12 receptor from parasite S. stercoralis; HEK293 ssDAF-12/GRIP1 lit1-tk-luc reporter, luminescence; % of 3 µM dafachronic acid response; activation, % at 6.8 µM; hit rate 1% among 370,000;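 active = activation above the mean over all tested compounds plus 3 SD, cut at about 0.9% in these data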
hgDAF12 ag – confirmation of H. glycines DAF-12 agonists; shares compounds with hgDAF12 agonist; HEK293 GAL4-hgDAF12 luciferase reporter, agonist mode; percent of butyrate response; activation, % at 6.8 µM; hit rate 80% among 3,300;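 active = mean activation over triplicate wells above the hit cutoff derived from the earlier primary screen, cut at about 11% in these data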
LXR ag 2 – activates human LXR-beta, counter-screen for DAF-12 agonists. shares compounds with hgDAF12 agonist. HEK293 Gal4-LXR luciferase reporter, 24 h. activation, % at 6.8 µM. 3,300 tested, under 10 active. AID 743051;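 active = mean activation of the triplicate above a set limit carried over from the primary screen, none filed active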
A number is an active result.

`CN(C)c1ccc(/C=C2\CCCCC2=O)cc1` gave hcDAF12 agonist inactive, DAX1 inh-1 inactive, hgDAF12 agonist 17.7, DAX1 inh-2 inactive, ssDAF-12 act inactive, hgDAF12 ag 14.4 and LXR ag 2 inactive.
For CCCC(=O)N1CCC[C@]2(CC[C@H](CCC#N)O2)C1 the results were hcDAF12 agonist inactive, hgDAF12 agonist inactive, DAX1 inh-2 inactive and ssDAF-12 act inactive.
For CC(C)Cn1c(/C=C/c2ccccc2)nc2ccccc21 the results were hcDAF12 agonist inactive, DAX1 inh-1 inactive, hgDAF12 agonist 14, DAX1 inh-2 inactive, ssDAF-12 act inactive, hgDAF12 ag inactive and LXR ag 2 inactive.
For CCOC(=O)CCC(=O)NNC(=O)COc1ccc(C(C)C)cc1Br the results were hcDAF12 agonist inactive, DAX1 inh-1 inactive, hgDAF12 agonist inactive, DAX1 inh-2 inactive and ssDAF-12 act inactive.
For CCC[C@H](/C=C/C(=O)OC(C)(C)C)Sc1ccc(OC)cc1 the results were hcDAF12 agonist inactive, hgDAF12 agonist inactive, DAX1 inh-2 inactive and ssDAF-12 act inactive.
`CCCCCN(C(=O)CCC(=O)OCC(=O)N(C)C1CCCCC1)c1c(N)n(CCCC)c(=O)[nH]c1=O` gave hcDAF12 agonist inactive, DAX1 inh-1 inactive, hgDAF12 agonist 14.3, DAX1 inh-2 inactive, ssDAF-12 act inactive, hgDAF12 ag inactive and LXR ag 2 inactive.
Cc1ccc(-c2cn3cccnc3n2)cc1 was read as hcDAF12 agonist inactive, DAX1 inh-1 inactive, hgDAF12 agonist 15, DAX1 inh-2 inactive, ssDAF-12 act inactive, hgDAF12 ag 11 and LXR ag 2 inactive.
Screening Cc1[nH]n(-c2ccccc2)c(=O)c1C=NC1CCCCC1 returned hcDAF12 agonist inactive, DAX1 inh-1 inactive, hgDAF12 agonist inactive, DAX1 inh-2 inactive and ssDAF-12 act inactive.
Cc1ccc(Nc2ncnc3ccccc23)cc1 was read as hcDAF12 agonist inactive, DAX1 inh-1 inactive, hgDAF12 agonist 14, DAX1 inh-2 inactive, ssDAF-12 act inactive, hgDAF12 ag inactive and LXR ag 2 inactive.
N/C(=N\OC(=O)c1ccc(Br)o1)c1cccnc1 was read as hcDAF12 agonist inactive, DAX1 inh-1 inactive, hgDAF12 agonist 14.5, DAX1 inh-2 inactive, ssDAF-12 act inactive, hgDAF12 ag inactive and LXR ag 2 inactive.
CC(C)Cc1ccc(/C=C/C(=O)NC2CC2)cc1 was read as hcDAF12 agonist inactive, DAX1 inh-1 inactive, hgDAF12 agonist 13, DAX1 inh-2 inactive, ssDAF-12 act inactive, hgDAF12 ag 12 and LXR ag 2 inactive.
Screening Cc1cc(C(=O)Nc2cnc3ccccc3c2)ccc1[N+](=O)[O-] returned hcDAF12 agonist inactive, DAX1 inh-1 inactive, hgDAF12 agonist 14.9, DAX1 inh-2 inactive, ssDAF-12 act inactive, hgDAF12 ag 16.9 and LXR ag 2 inactive.
`O=C(Cn1cc(COc2ccc(Br)cc2[N+](=O)[O-])nn1)c1ccc(O)cc1` gave hcDAF12 agonist inactive, DAX1 inh-1 inactive, hgDAF12 agonist inactive, DAX1 inh-2 inactive and ssDAF-12 act inactive.
CC(C)Cc1ccc(/C=C/C(=O)N2CCCCC2)cc1 was read as hcDAF12 agonist inactive, DAX1 inh-1 inactive, hgDAF12 agonist 16, DAX1 inh-2 4.5, ssDAF-12 act inactive, hgDAF12 ag 14 and LXR ag 2 inactive.
Screening Cc1cc(C(=O)CSc2nc3ccc(Cl)cc3[nH]2)c(C)n1Cc1ccco1 returned hcDAF12 agonist inactive, DAX1 inh-1 inactive, hgDAF12 agonist inactive, DAX1 inh-2 inactive and ssDAF-12 act inactive.
`COc1ccc(NC(=O)/C=C/c2ccccc2)c([N+](=O)[O-])c1` gave hcDAF12 agonist inactive, DAX1 inh-1 inactive, hgDAF12 agonist 15.6, DAX1 inh-2 inactive, ssDAF-12 act inactive, hgDAF12 ag 12.0 and LXR ag 2 inactive.
For CCOc1ccc(CN(C)C(=O)c2cccc(S(=O)(=O)Nc3ccccc3OC)c2)cc1OC the results were hcDAF12 agonist inactive, DAX1 inh-1 inactive, hgDAF12 agonist inactive, DAX1 inh-2 inactive and ssDAF-12 act inactive.
